Experimental data taken from publication PMC5540273 (PLoS ONE, 2017).

Tested on: BTK
Conditions: concentration: 1 μM, replicates: in singlicate; n = 1
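Also: KINOMEscan kinase panel screen.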

| Compound | %Inh [%] |
| --- | --- |
| CN(c1ccc2c(c1)nc(NCc1ccccc1)n2C)c1ccnc(Nc2ccc(CS(C)(=O)=O)cc2)n1.Cl [GW811603] | 64 |
| COc1cccc(C2=C(Nc3cccc(O)c3)C(=O)NC2=O)c1 [SB-390771] | 0 |
| O=C(Nc1c(F)cccc1F)c1cc(C(=O)c2ccccc2F)c[nH]1 [GSK1326180] | 0 |
| CC(C)c1nc(-c2ccc(F)c(NS(=O)(=O)c3c(F)cccc3F)c2)c(-c2ccnc(Nc3ccc(N4CCOCC4)nc3)n2)s1 [GSK1804250] | 90 |
| Cl.O=C(Nc1ccc(Oc2ccc3[nH]c(NC(=O)c4ccco4)nc3c2)cc1)Nc1cc(C(F)(F)F)ccc1F [GW683134] | 0 |
| c1ccc(Oc2ccc(Nc3ccnc4cc(-c5ccc(CN6CCCCC6)o5)ccc34)cc2)nc1 [GW567143] | 0 |
| N#CC1(c2cccc(C(=O)Nc3cccc(Oc4ccc5nc(NC(=O)C6CC6)sc5n4)c3)c2)CC1 | 6 |
| CNc1nccc(-c2ccc3c(N)n[nH]c3c2)n1 [GSK2206003] | 3 |
| COc1cccc(NC(=O)NCCNc2ccnc(Nc3ccc(F)cc3)n2)c1 [GSK1379879] | 0 |
| Cc1cccc(Nc2nc(N[C@H]3CCCC[C@H]3N)ncc2C(N)=O)c1.Cl [GSK986310] | 0 |
| COC(=O)Nc1nc2cc(Oc3ccc(NC(=O)Nc4cccc(SC)c4)cc3)ccc2[nH]1.Cl [GW697999] | 2 |
| CN(c1ccc(NC(=O)N2CCN(CCCN3CCOCC3)CC2)cc1)c1ccnc(Nc2ccc(CS(C)(=O)=O)cc2)n1.Cl [GW830899] | 0 |
| O=C(Nc1n[nH]c2nc(-c3ccccc3O)ccc12)C1CC1 [SB-711880] | 0 |
| CCn1c(-c2nonc2N)nc2c(-c3ccccc3)ncc(OCCCN)c21.O=C(O)C(F)(F)F.O=C(O)C(F)(F)F [GSK260205] | 0 |
| Cc1ccc(NC(=O)c2ccnc(N3CCCCC3)c2)cc1-c1ccc(C(=O)NCC2CC2)cc1 [GW775610] | 0 |
| O=C(O)C(F)(F)F.O=c1[nH]ccc2nc(N[C@@H]3CCNC3)nc(Nc3ccc4c(c3)S(=O)(=O)CC4)c12 [GSK2181306] | 29 |
| Cc1ccccc1CC(=O)N1CCc2cc(-c3cn(C)c4ncnc(N)c34)ccc21 [GSK2603346] | 0 |

| Compound | %Inh [%] |
| --- | --- |
| Cc1ccc(O)cc1Nc1ccnc2cc(-c3ccc(CN4CCCCC4)o3)ccc12 [GW557777] | 19 |
| COc1ccc(C2=C(Nc3cccc(O)c3)C(=O)NC2=O)cc1 [SB-390766] | 0 |
| Cc1ccc(O)cc1Nc1ccnc2ccc(C(C)(C)C)cc12 [GW856805] | 0 |
| O=C(Nc1n[nH]c2nc(-c3ccccc3)ccc12)C1CC1 [SB-708999] | 40 |
| NCCC(NC(=O)c1cc(Br)c(-c2ccnc3[nH]ccc23)s1)c1ccccc1.O=C(O)C(F)(F)F.O=C(O)C(F)(F)F (stereo not drawn) [GSK1307810] | 24 |
| CCOc1nccc(-c2c(-c3ccc(F)cc3)ncn2C2CCNCC2)n1 [SB-249175] | 34 |
| CN1CCN(Cc2ccc(NC(=O)Nc3ccc(N(C)c4ccnc(Nc5ccc(CS(C)(=O)=O)cc5)n4)cc3)cc2)CC1.Cl [GW827654] | 60 |
| Cn1cc(-c2ccc3c(c2)CCN3C(=O)Cc2cc(F)cc(F)c2F)c2c(N)ncnc21 [GSK2634140] | 0 |
| Cl.Cl.NCC(NC(=O)c1cc(-c2cccnc2)c(-c2ccnc3[nH]ccc23)s1)c1ccccc1 (stereo not drawn) [GSK1323434] | 0 |
| Cc1ccc(NC(=O)c2cccc(N3CCCCC3)c2)cc1-c1ccc(C(=O)NCC2CC2)cc1 [GSK1917008] | 0 |
| Cc1nn2c(=O)cc(N3CCO[C@H](C)C3)nc2n1Cc1cccc(Cl)c1Cl [GSK2373693] | 0 |
| Cl.N#CCc1ccc(Nc2nccc(Nc3ccc(Oc4ccccc4)cc3)n2)cc1 [GW639905] | 0 |
| Cn1cc(-c2cnc(N)c3c(-c4ccc5c(c4)CCN5C(=O)Cc4ccccc4)csc23)cn1 [GSK2593074] | 0 |
| CC(=O)Nc1cn2nc(Oc3cccc(NC(=O)c4cccc(C(F)(F)F)c4)c3)ccc2n1 | 4 |
| O=C(Nc1n[nH]c2cc(-c3cccs3)ccc12)C1CC1 [SB-731284] | 54 |
| CN(c1ccc(NC(=O)Nc2cccc(Cl)c2)cc1)c1ccnc(N)n1.Cl [GW830707] | 0 |
